ClpP mod: qHTS Assay for Activators of ClpP. ATP-dependent Clp protease proteolytic subunit (Bacillus subtilis (strain 168)), P80244. purified B. subtilis ClpP, FRET peptide cleavage, 20 min. actives 1.9% (n = 340,000). Potency, µM (titrated, usually from 57.5 µM), inactives show at the highest dose activity change, negative = active. AID 651965, 2013; active means well fitted falling curve with a large enough effect; inconclusive means small, poorly fitted or top-dose-only effect; inactive means no such curve, though single readings can be large or run the other way; further: the source files actives as falling curves though it sought activators and does not explain the sign; nearly all actives have a fitted effect of over 65% in size
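ClpP 10 microg/mL final, pH 8 Tris/KCl buffer with BSA, glycerol, Tween-20; compound pinned in; FRET-FV substrate; RT 20 min; Ex320/Em430; ΔFRET vs ADEP 5.8 microM, DMSO, no enzyme.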
TDP1 inh: inhibitors of human tyrosyl-DNA phosphodiesterase TDP1 | Q9NUW8 | recombinant TDP1, AlphaScreen DNA substrate cleavage | Potency, µM (highest dose often 130 µM), inactives show at the highest dose activity change, negative = inhibition, usual class: inhibitors | actives 0.28% (n = 350,000); further: on the % scale 0 is the no-effect control and ±100 the full control effect; nearly all actives have a fitted effect of over 40% in size
Target sequence (Q9NUW8 whole entry, looked up): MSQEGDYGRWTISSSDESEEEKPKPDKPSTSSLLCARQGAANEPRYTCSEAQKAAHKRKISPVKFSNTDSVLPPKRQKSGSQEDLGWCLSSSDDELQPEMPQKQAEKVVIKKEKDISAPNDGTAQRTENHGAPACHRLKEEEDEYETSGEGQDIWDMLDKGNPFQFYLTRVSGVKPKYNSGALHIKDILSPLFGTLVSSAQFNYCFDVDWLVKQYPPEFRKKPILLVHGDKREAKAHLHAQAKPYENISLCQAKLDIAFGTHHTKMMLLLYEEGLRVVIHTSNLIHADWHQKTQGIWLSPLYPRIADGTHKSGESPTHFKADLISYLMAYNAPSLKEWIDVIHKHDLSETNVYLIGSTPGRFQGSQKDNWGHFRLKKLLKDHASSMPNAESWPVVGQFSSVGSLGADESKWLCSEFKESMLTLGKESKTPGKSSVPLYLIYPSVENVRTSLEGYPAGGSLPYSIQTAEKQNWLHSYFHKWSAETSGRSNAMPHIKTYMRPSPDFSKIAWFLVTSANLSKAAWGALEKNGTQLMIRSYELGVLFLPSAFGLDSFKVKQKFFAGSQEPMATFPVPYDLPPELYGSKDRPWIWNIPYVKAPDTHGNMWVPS
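Enzyme-compound mixtures sat 15 min at room temperature, followed by a 5 min reaction with 15 nM final substrate and 10 min with AlphaScreen beads. Recombinant human Tdp1 was used at 1 nM final.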
TDP1 cell CPT: growth inhibition of DT40 Tdp1-/-;hTDP1 cells with camptothecin (screen for TDP1 inhibitors); AID 686979; Potency, µM (series often up to 46.2 µM), without a hit: at the top dose activity change, negative = growth inhibition, hits mostly inhibitors; chicken DT40 Tdp1-/-;hTDP1 cells + 20 nM CPT, ATP luminescence, 48 h; actives 12% (n = 420,000); further: on the % scale 0 is the no-effect control and ±100 the full control effect; nearly all actives have a fitted effect of over 55% in size
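Chicken DT40 Tdp1-/- cells complemented with human TDP1, 400 cells/well, exposed to compounds plus 20 nM camptothecin for at least 48 h at 37 C; viability read as ATP content by CellTiter-Glo luminescence.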
DT40 TDP1 no CPT: qHTS for Inhibitors of human tyrosyl-DNA phosphodiesterase 1 (TDP1): qHTS in cells in absence of CPT; DT40 Tdp1-/- hTDP1 cells, no CPT, ATP luminescence, 48 h; Potency, µM (highest dose often 46.2 µM), inactives show at the highest dose activity change, negative = growth inhibition, actives largely listed as inhibitors; actives 15% (n = 420,000); AID 686978, 2013; further: on the % scale 0 is the no-effect control and ±100 the full control effect; nearly all actives have a fitted effect of over 55% in size
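Growth of hTDP1-complemented DT40 Tdp1-knockout cells is measured by ATP luminescence after at least 48 hr compound exposure at 37 °C, with DMSO substituting for the 20 nM CPT used in the parallel screen.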
* = called active by the depositor; ? = inconclusive; . = no result given; [ ] = another dose, or the depositor's remark. Rows were chosen to be rich in hits. Some 17% of all compounds tested hit in one or more screens of this group. Unless noted, the call rests on the fitted dose curve; in most records, active means well fitted curve in the direction sought with a large enough effect; inconclusive means small, poorly fitted or top-dose-only effect, or another doubt; inactive means no such curve, though single readings can be large; an effect the other way counts as inactive or inconclusive. Potency means the concentration at half of the fitted maximal effect.

SMILES	ClpP mod	TDP1 inh	TDP1 cell CPT	DT40 TDP1 no CPT
O=C(NCc1ccccc1)C(c1ccccc1F)n1c(=O)c(-c2ccco2)nc2ccccc21 (stereo unspecified)	4%	.	?	21µM*
Cc1ccc(CN2CCSc3ccc(C(=O)N4CCN(c5cccc(C)c5C)CC4)cc32)cc1	?	1%	8.2µM*	5.2µM*
COc1cccc2cc(-c3nc4ccccc4[nH]3)c(=O)oc12	.	.	-5%	?
CNc1ncnc2c1ncn2[C@H]1CN(Cc2ccc3c(c2)OCO3)C[C@@H](CO)O1	1%	.	12µM*	?
CCCOc1ccc(C(=O)NC(=S)N2CCN(c3cc4c(cc3F)c(=O)c(C(=O)O)cn4CC)CC2)cc1	.	8%[0.0935 µM]	16µM*	15µM*
C/C(=N\NC(=O)c1cc(O)ccc1O)c1cccc(NC(=O)c2ccc(Cl)cc2)c1	-1%	-17%	?	18µM*
OC(c1ccc(F)cc1)c1nc(-c2cc3ccccc3o2)cs1 (stereo unspecified)	-9%	.	?	?
COc1ccccc1C(NC(C)=O)c1cc(Cl)c2cccnc2c1O (stereo unspecified)	0%	.	1.6µM*	2.3µM*
O=C1CCN(c2ccccc2)N1	.	.	29µM*	-50%
CC(=O)n1ccnc1	0%	.	0%	-4%
COC1=CC(=O)C(OC)=C(OC)C1=O	-1%	.	0.73µM*	1.2µM*
Cc1ccc(/C=C/c2ccc(=O)n(Cc3ccc(Cl)cc3Cl)n2)cc1	3.2µM*	-2%	?	?
COc1ccc(N(C(=O)COc2ccccc2OC)S(=O)(=O)c2ccc(Cl)cc2)cc1	-2%	5%[12.3 µM]	16µM*	23µM*
CCn1c(COc2ccc(Cl)cc2)nnc1SC1CCc2ccccc2C1=O (stereo unspecified)	1%	3%	?	21µM*
Cn1c(-c2ccc3c(c2)OCO3)cnc1NC(=O)CCC(=O)NCCc1ccccc1	-9%	8%	-11%	-24%
Cn1nc(-c2ccc(NCCO)c([N+](=O)[O-])c2)c2ccccc2c1=O	.	-1%	14%	-2%
CC(NC(=O)CCc1nc2cc(S(=O)(=O)N3CCOCC3)ccc2n1C)c1ccc(S(N)(=O)=O)cc1 (stereo unspecified)	-11%	1%	9%	5%
COc1ccc(C[C@H]2CN3C(=NC[C@@H]3Cc3ccccc3)N2CCNC(=O)c2ccc(C)c(Br)c2)cc1	0%	9%	23µM*	21µM*
CC(C)(C)c1csc(NC(=O)C2COc3ccccc3O2)n1 (stereo unspecified)	1%	-1%	?	?
O=C(Nc1ccccc1)N1CCc2c([nH]c3ccccc23)C1C(F)(F)F (stereo unspecified)	.	1%	11%	?
COc1ccc(F)cc1C(=O)C1CCCN(C(=O)c2cccc(N(C)C)c2)C1 (stereo unspecified)	1%	.	?	?
COc1ccc(C(=O)CSc2nc(=O)n3ccc(C)cc3n2)cc1	-4%	.	-29%	?
O=C(CCCCCCCCCCCCC1CCCC1)Nc1ccc(S(=O)(=O)c2ccc(NC(=O)CCCCCCCCCCCCC3CCCC3)cc2)cc1	.	.	15%	-2%
Cc1cccc2cc(C#N)c(N3CCN(C)CC3)nc12	?	3%	?	26µM*
CCn1c(-c2ccccc2SC)n[nH]c1=S	.	3%	15%	16µM*
Cc1nn2cc(-c3ccc(Cl)cc3)cnc2c1Cl	-3%	9%	?	-24%
CCc1ccc2c(c1)C(C)=CC(C)(C)N2	32µM*	-3%	?	?
Cc1cc(C)nc(/N=C(/NC(=O)Nc2cccc(Cl)c2)Nc2ccccc2)n1	0%	1%	?	18µM*
O=C1C=C(NCc2ccc3c(c2)OCO3)CC(c2ccccc2)C1 (stereo unspecified)	.	3%	?	18µM*

Screens deposited in PubChem by National Center for Advancing Translational Sciences (NCATS).
